Our source for the binding signal values is paper PMC7862700, “An all-to-all approach to the identification of sequence-specific readers for epigenetic DNA modifications on cytosine”.

Assay in all cases: DAPPL (digital affinity profiling via proximity ligation, sequencing); 10 mM Tris-HCl pH 7.5, 50 mM NaCl, 1 mM DTT, 4% glycerol, room temperature, 30 min; GST-TFs on glutathione beads, 16-mer random dsDNA library, 0.1% formaldehyde crosslink after washing; high values mean tight binding
One test concerns the target T1, FEV (Homo sapiens, UniProt Q99581 1-238).
T1 sequence: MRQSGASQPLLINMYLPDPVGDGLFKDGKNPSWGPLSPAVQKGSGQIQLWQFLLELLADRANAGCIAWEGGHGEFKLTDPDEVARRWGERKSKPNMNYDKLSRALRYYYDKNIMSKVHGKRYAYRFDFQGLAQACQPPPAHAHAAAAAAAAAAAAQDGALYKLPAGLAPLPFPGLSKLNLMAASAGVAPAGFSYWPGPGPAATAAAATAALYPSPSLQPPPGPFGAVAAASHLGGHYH
As to conditions: protein: recombinant; tags: N-terminal GST; dsDNA, one strand shown. The method in brief:
(§1)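 Human transcription factors were made in yeast as GST fusions, captured on glutathione beads and barcoded with DNA. With a tag-only sample included, the pool was incubated with 200 nmole of a random double-stranded 16-mer DNA library in Tris/NaCl/DTT/glycerol buffer at room temperature for 30 min, then crosslinked with 0.1% formaldehyde after washing, ligated by proximity, amplified and sequenced. For binding signal, each hexamer's read frequency for a factor is divided by its frequency for the tag-only sample.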

The target in a further test is ETV5 (Homo sapiens, UniProt P41161 1-510). As to conditions: protein: recombinant; tags: N-terminal GST; dsDNA, one strand shown. The method in brief:
as §1

The next test concerns the target HSF1 (Homo sapiens, UniProt Q00613 1-529). As to conditions: protein: recombinant; tags: N-terminal GST; chain copies: 3; dsDNA, one strand shown. The method in brief: as §1
A further test concerns the target T2, SPIC (Homo sapiens, UniProt Q8N5J4 1-248).
T2 sequence: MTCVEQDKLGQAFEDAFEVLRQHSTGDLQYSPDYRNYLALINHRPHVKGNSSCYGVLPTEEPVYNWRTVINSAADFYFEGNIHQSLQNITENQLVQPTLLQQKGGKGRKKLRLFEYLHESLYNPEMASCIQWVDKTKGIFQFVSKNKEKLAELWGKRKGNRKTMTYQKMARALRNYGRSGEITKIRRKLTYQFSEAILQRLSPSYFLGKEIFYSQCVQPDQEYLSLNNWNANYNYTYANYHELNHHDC
The note with it: protein: recombinant; tags: N-terminal GST; dsDNA, one strand shown. The method in brief:
as §1

The target of another test is ELF4 (Homo sapiens, UniProt Q99607 1-663). As to conditions: protein: recombinant; tags: N-terminal GST; dsDNA, one strand shown. An outline of the steps: as §1
Another test has as its target T3, ELK4 (Homo sapiens, UniProt P28324-2 1-405).
T3 sequence: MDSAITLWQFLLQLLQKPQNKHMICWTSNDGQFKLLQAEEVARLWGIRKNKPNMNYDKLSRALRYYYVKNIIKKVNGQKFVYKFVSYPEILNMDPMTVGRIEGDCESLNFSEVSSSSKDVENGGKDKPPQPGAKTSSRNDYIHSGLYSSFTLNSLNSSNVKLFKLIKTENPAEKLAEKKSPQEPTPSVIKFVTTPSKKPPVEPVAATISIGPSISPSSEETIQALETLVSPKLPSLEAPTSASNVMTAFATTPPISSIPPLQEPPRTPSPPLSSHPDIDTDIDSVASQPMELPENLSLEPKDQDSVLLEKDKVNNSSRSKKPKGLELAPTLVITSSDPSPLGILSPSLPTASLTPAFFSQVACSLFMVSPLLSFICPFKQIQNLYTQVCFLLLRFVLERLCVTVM
The note with it: protein: recombinant; tags: N-terminal GST; dsDNA, one strand shown. An outline of the steps:
as §1

The next test concerns the target T4, ETV2 (Homo sapiens, UniProt O00321 1-342).
T4 sequence: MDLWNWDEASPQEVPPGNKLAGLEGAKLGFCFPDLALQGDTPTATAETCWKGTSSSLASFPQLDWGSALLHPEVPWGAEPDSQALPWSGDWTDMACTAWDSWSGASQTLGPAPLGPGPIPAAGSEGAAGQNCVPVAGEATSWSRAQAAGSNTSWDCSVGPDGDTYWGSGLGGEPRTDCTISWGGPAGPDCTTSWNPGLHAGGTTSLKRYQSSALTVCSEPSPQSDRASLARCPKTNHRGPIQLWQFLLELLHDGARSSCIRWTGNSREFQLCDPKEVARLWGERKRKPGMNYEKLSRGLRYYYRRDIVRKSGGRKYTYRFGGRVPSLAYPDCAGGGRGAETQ
The note with it: protein: recombinant; tags: N-terminal GST; dsDNA, one strand shown. The method in brief:
as §1

The target in another test is T5, ELF3 (Homo sapiens, UniProt P78545 1-371).
T5 sequence: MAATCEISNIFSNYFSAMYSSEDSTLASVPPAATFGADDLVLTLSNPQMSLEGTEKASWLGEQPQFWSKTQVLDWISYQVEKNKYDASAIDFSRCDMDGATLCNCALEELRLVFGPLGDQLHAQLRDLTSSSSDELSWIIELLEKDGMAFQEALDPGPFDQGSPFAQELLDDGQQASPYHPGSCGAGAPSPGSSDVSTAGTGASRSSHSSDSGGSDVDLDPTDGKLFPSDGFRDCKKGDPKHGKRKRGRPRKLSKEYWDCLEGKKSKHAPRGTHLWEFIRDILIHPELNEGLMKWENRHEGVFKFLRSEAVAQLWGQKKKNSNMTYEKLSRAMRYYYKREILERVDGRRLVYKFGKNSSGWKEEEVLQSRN
The note with it: protein: recombinant; tags: N-terminal GST; dsDNA, one strand shown. An outline of the steps: as §1

Another test deals with CRX (Homo sapiens, UniProt O43186 1-299). As to conditions: protein: recombinant; tags: N-terminal GST; dsDNA, one strand shown. An outline of the steps:
as §1

In a further test the target is ETV1 (Homo sapiens, UniProt P50549 1-477). The note with it: protein: recombinant; tags: N-terminal GST; dsDNA, one strand shown. An outline of the steps:
as §1

The target in the next test is T6, ERF (Homo sapiens, UniProt P50548 1-548).
T6 sequence: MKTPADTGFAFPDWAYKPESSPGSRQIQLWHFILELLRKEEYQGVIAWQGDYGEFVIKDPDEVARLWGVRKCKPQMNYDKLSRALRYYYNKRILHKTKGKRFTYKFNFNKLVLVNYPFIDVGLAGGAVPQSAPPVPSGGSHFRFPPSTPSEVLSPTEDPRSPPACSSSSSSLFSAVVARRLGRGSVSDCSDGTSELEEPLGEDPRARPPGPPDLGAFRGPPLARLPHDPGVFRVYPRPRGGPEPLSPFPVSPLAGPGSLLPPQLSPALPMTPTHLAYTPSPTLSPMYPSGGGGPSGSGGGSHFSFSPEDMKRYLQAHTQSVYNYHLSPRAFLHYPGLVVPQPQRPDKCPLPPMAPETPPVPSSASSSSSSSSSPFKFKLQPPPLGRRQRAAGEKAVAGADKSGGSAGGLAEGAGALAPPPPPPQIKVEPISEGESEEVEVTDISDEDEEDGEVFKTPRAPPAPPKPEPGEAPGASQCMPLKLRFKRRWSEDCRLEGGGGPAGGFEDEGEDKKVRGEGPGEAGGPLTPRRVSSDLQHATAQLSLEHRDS
As to conditions: protein: recombinant; tags: N-terminal GST; dsDNA, one strand shown. The method in brief: as §1

The target of the next test is T7, ETV3L (Homo sapiens, UniProt Q6ZN32 1-361).
T7 sequence: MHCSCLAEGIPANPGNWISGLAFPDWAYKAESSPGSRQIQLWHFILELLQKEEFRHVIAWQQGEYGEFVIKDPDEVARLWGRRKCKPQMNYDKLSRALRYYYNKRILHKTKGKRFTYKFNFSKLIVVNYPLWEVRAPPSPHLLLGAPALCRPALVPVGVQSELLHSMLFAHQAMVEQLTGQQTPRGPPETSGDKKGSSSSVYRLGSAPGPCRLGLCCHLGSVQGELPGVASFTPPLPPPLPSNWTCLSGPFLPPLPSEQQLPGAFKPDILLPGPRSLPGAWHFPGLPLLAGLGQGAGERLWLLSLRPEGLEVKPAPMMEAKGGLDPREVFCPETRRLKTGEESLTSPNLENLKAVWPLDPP
As to conditions: protein: recombinant; tags: N-terminal GST; dsDNA, one strand shown. An outline of the steps:
as §1

Another test concerns the target T8, ETS2 (Homo sapiens, UniProt P15036 1-469).
T8 sequence: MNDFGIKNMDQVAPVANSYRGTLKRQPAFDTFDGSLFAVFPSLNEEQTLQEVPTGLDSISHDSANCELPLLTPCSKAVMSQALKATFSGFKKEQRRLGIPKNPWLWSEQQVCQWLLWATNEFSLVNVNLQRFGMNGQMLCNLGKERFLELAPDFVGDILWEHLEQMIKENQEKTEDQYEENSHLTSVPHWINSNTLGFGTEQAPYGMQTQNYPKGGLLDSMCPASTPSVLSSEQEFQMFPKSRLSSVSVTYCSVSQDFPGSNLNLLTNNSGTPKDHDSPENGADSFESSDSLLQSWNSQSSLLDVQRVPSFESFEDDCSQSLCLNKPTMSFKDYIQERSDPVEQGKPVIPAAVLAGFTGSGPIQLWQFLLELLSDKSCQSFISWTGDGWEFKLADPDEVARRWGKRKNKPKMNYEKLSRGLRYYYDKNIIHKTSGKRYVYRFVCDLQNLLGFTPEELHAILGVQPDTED
As to conditions: protein: recombinant; tags: N-terminal GST; dsDNA, one strand shown. The method in brief:
as §1

The target of another test is T9, SPDEF (Homo sapiens, UniProt O95238 1-335).
T9 sequence: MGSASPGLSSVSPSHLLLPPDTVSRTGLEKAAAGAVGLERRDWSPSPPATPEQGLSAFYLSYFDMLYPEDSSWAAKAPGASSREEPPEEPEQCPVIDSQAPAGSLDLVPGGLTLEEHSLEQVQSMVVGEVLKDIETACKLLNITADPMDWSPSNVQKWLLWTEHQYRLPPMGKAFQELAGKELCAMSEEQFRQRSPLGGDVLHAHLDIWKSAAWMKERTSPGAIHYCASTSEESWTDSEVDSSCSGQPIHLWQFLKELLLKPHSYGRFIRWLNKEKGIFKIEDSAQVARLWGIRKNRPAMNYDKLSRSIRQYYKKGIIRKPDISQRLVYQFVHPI
As to conditions: protein: recombinant; tags: N-terminal GST; dsDNA, one strand shown. The method in brief:
as §1

In a further test the target is T10, ETV7 (Homo sapiens, UniProt Q9Y603 1-341).
T10 sequence: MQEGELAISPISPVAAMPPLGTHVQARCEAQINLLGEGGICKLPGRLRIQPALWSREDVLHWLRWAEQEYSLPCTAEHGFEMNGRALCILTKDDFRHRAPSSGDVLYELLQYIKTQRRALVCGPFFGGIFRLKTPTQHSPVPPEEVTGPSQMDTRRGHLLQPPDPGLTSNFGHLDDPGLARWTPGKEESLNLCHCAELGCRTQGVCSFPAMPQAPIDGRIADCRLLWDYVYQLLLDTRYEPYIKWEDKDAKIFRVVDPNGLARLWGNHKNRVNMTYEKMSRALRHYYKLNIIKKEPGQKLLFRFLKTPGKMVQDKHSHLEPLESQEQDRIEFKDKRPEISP
As to conditions: protein: recombinant; tags: N-terminal GST; dsDNA, one strand shown. The method in brief:
as §1

In another test the target is T11, ELF5 (Homo sapiens, UniProt Q9UKW6-2 1-255).
T11 sequence: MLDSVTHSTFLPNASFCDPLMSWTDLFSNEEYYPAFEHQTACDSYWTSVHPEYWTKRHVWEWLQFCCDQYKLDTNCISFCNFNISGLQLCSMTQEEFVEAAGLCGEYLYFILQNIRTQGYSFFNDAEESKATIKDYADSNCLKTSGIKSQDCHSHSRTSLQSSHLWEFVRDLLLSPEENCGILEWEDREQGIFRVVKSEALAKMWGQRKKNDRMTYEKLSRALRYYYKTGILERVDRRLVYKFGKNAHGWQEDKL
As to conditions: protein: recombinant; tags: N-terminal GST; dsDNA, one strand shown. An outline of the steps:
as §1

The next test concerns the target T12, ETV3 (Homo sapiens, UniProt P41162-2 1-143).
T12 sequence: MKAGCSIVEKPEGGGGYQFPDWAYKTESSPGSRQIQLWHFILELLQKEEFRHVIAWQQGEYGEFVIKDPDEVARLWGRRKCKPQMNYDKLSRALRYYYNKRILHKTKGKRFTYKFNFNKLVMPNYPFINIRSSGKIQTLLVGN
The note with it: protein: recombinant; tags: N-terminal GST; dsDNA, one strand shown. An outline of the steps: as §1

The next test deals with ETV6 (Homo sapiens, UniProt P41212 1-452). As to conditions: protein: recombinant; tags: N-terminal GST; dsDNA, one strand shown. The method in brief: as §1
ETV6, sequence (P41212 whole entry): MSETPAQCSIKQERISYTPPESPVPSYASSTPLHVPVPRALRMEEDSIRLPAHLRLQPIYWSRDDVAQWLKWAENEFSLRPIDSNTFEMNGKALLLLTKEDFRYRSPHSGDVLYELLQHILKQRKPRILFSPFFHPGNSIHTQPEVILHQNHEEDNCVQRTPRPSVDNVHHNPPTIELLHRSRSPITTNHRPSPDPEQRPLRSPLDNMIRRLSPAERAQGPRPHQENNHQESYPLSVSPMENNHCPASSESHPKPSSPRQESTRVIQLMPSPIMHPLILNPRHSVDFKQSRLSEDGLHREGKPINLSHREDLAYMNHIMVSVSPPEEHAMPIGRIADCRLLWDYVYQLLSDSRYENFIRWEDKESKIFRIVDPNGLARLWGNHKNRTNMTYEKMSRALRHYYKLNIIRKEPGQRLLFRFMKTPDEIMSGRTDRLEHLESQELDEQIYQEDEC

HSF1, sequence (Q00613 whole entry): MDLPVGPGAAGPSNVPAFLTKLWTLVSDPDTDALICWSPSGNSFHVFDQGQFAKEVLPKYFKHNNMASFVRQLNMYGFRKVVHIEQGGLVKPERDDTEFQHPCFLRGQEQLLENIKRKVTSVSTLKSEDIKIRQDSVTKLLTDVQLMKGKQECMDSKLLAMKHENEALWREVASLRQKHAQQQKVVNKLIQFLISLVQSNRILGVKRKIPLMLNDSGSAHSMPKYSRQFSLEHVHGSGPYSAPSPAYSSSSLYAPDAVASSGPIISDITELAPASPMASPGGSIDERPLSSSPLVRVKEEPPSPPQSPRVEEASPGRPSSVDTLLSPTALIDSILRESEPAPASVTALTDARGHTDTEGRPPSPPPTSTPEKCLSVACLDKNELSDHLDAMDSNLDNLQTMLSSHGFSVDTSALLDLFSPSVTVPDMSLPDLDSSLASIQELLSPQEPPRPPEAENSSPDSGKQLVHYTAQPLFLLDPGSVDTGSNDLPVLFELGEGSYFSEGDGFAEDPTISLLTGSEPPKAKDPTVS
CRX, sequence (O43186 whole entry): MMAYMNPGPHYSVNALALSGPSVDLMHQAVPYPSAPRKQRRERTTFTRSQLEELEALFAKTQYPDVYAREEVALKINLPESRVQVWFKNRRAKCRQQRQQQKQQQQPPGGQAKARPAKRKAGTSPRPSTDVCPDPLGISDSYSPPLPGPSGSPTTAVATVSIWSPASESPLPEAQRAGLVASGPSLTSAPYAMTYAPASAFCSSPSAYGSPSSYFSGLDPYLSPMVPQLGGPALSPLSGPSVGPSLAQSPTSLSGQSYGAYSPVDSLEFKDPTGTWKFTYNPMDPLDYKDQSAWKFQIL
ETV1, sequence (P50549 whole entry): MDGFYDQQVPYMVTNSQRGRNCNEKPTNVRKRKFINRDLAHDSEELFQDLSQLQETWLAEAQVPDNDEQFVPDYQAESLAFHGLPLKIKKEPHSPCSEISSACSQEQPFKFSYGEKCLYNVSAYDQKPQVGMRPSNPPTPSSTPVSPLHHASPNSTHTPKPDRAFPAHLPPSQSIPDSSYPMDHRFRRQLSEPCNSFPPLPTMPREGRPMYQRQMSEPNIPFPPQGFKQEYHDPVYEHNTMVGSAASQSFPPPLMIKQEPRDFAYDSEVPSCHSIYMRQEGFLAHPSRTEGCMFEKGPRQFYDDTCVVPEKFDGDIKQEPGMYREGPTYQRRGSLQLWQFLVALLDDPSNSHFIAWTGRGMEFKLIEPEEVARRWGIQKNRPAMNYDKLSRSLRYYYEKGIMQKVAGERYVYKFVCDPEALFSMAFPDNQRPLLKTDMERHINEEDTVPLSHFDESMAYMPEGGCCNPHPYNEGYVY
ETV5, sequence (P41161 whole entry): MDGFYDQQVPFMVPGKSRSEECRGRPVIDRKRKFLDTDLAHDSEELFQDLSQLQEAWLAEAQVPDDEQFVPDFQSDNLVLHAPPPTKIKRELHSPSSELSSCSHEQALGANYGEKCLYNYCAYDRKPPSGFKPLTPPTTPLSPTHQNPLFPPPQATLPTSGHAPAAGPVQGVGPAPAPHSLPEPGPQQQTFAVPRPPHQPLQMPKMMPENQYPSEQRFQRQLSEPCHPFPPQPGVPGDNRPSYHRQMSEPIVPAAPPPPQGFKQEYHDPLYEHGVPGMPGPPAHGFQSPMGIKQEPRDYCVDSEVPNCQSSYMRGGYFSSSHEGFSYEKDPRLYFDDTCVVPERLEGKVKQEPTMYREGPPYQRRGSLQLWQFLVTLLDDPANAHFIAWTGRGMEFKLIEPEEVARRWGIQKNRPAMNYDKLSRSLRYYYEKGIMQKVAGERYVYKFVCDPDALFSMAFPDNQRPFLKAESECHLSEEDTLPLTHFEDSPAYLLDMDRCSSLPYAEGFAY
ELF4, sequence (Q99607 whole entry): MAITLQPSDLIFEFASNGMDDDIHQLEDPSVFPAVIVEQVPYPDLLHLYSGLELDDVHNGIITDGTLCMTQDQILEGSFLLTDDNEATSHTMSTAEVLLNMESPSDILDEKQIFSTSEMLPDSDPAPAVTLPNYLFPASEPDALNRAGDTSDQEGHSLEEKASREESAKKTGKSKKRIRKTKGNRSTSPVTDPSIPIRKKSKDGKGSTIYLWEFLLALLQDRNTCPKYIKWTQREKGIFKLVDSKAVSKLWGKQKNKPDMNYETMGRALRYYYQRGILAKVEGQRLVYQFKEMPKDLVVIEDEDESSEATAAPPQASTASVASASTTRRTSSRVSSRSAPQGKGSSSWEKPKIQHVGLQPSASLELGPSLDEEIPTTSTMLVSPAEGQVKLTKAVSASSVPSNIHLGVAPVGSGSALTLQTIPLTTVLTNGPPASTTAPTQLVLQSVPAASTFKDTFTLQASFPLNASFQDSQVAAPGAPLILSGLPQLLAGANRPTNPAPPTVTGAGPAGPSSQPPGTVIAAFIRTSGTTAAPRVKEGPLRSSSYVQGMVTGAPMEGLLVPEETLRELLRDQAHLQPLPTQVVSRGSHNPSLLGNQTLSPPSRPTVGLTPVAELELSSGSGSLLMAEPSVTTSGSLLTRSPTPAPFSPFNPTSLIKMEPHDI

On to ACTACT, for which the binding signal in the test with FEV is 1.3 fold enrichment (6-mer frequency, TF over GST control); with ETV5 it was 1.19 fold enrichment (6-mer frequency, TF over GST control); with HSF1 it was 1.12 fold enrichment (6-mer frequency, TF over GST control); with SPIC, 1.26 fold enrichment (6-mer frequency, TF over GST control); with ELF4, 1.22 fold enrichment (6-mer frequency, TF over GST control); with ELK4, 1.36 fold enrichment (6-mer frequency, TF over GST control). Moreover, the binding signal was 1.44 fold enrichment (6-mer frequency, TF over GST control) in the test with ETV2; 1.24 fold enrichment (6-mer frequency, TF over GST control) with ELF3; 1.11 fold enrichment (6-mer frequency, TF over GST control) with CRX; 1.14 fold enrichment (6-mer frequency, TF over GST control) with ETV1; 1.33 fold enrichment (6-mer frequency, TF over GST control) with ERF; 1.37 fold enrichment (6-mer frequency, TF over GST control) with ETV3L. Besides, the binding signal with ETS2 was 1.25 fold enrichment (6-mer frequency, TF over GST control); in the test with SPDEF it was 1.15 fold enrichment (6-mer frequency, TF over GST control); with ETV7, 1.35 fold enrichment (6-mer frequency, TF over GST control); in the test with ELF5, 1.34 fold enrichment (6-mer frequency, TF over GST control); with ETV3 it was 1.13 fold enrichment (6-mer frequency, TF over GST control); with ETV6 it was 1.27 fold enrichment (6-mer frequency, TF over GST control).
